The nature of assay [1]: A CellTox Green Cytotoxicity Assay to monitor cytotoxicity in HEK293 cells - 40 hour (AID 1224871). Note: nearly all actives have a fitted effect of over 45% in size. Note: potency is the fitted concentration of half-maximal effect. In short, it runs like this: (§1)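 Cells (HEK293, 600/well) and dye reagent are dispensed together. After 5 h at 37 C, 23 nL compound is pinned in. Plates stay at 37 C for 40 h with fluorescence read at 0h, 8h, 16h, 24h, 32h and 40h.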
Assay [2] can be described thus: qHTS RealTime-Glo MT Cell Viability Assay in HEK293 cells - 16 hour (AID 1224872). Note: nearly all actives have a fitted effect of over 50% in size. Note: potency is the fitted concentration of half-maximal effect. In short, it runs like this: (§2)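 Nonlytic real-time viability readout: viable cells convert prosubstrate to NanoLuc substrate, giving luminescence proportional to live cell number. HEK293, 600 cells/well, compound added after 5 h, continuous culture at 37 C.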
(In general: qHTS replaces the single test concentration by a dilution series.)

Assay [3] is described as follows: qHTS RealTime-Glo MT Cell Viability Assay in HepG2 cells - 8 hour (AID 1224873). Note: nearly all actives have a fitted effect of over 55% in size. The essentials: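 Real-time viability: cells seeded at 600 per well together with NanoLuc and cell-permeant prosubstrate, compounds added after 5 h incubation. Luminescence tracked at 0, 8, 16, 24, 32 and 40 h of exposure.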
Assay [4] can be described thus: qHTS RealTime-Glo MT Cell Viability Assay in HEK293 cells - 40 hour (AID 1224874). Note: nearly all actives have a fitted effect of over 50% in size. Note: potency is the fitted concentration of half-maximal effect. The settings on record: RealTime-Glo luminescence; max response: stronger effect = lower value. The essentials:
(§3)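 Real-time viability in HEK293: signal arises when living cells convert a prosubstrate for NanoLuc in the medium, so luminescence tracks viable cell number. Compound (23 nL, DMSO) added 5 h post-seeding; kinetic reads at 0–40 h, 37 C.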

The nature of assay [5]: A CellTox Green Cytotoxicity Assay to monitor cytotoxicity in HEK293 cells - 24 hour (AID 1224875). Note: series mostly up to about 77 µM; nearly all actives have a fitted effect of over 45% in size. In short, it runs like this: as §1
The nature of assay [6]: A CellTox Green Cytotoxicity Assay to monitor cytotoxicity in HepG2 cells - 16 hour (AID 1224876). Note: nearly all actives have a fitted effect of over 45% in size. Note: potency is the fitted concentration of half-maximal effect. In short, it runs like this:
(§4)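 Cells and non-lytic dye reagent are dispensed together (600 HepG2 cells/well) and incubated 5 h before DMSO compound transfer. Kinetic fluorescence is then recorded in the same wells during 40 h at 37 C.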

Assay [7] is described as follows: qHTS RealTime-Glo MT Cell Viability Assay in HepG2 cells - 32 hour (AID 1224877). Note: nearly all actives have a fitted effect of over 55% in size. Note: potency is the fitted concentration of half-maximal effect. In short, it runs like this:
(§5)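 Luminescence read-out: viable HepG2 cells reduce a prosubstrate to a NanoLuc substrate, giving a signal proportional to live cell number. Reads taken at 0, 8, 16, 24, 32 and 40 h of compound exposure at 37 C.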

Assay [8] can be described thus: A CellTox Green Cytotoxicity Assay to monitor cytotoxicity in HepG2 cells - 24 hour (AID 1224878). Note: nearly all actives have a fitted effect of over 45% in size. Note: potency is the fitted concentration of half-maximal effect. The essentials:
as §4

Assay [9] is described as follows: A CellTox Green Cytotoxicity Assay to monitor cytotoxicity in HepG2 cells - 40 hour (AID 1224879). Note: nearly all actives have a fitted effect of over 40% in size. Note: potency is the fitted concentration of half-maximal effect. In short, it runs like this: as §4
Assay [10] in a line: qHTS RealTime-Glo MT Cell Viability Assay in HEK293 cells - 0 hour (AID 1224880). The essentials:
as §3

A short description of assay [11]: A CellTox Green Cytotoxicity Assay to monitor cytotoxicity in HEK293 cells - 32 hour (AID 1224881). Note: nearly all actives have a fitted effect of over 40% in size. Note: potency is the fitted concentration of half-maximal effect. The essentials: as §1
A short description of assay [12]: A CellTox Green Cytotoxicity Assay to monitor cytotoxicity in HepG2 cells - 0 hour (AID 1224882). Note: nearly all actives have a fitted effect of over 35% in size. The essentials: as §4
The nature of assay [13]: A CellTox Green Cytotoxicity Assay to monitor cytotoxicity in HepG2 cells - 32 hour (AID 1224883). Note: nearly all actives have a fitted effect of over 50% in size. Note: potency is the fitted concentration of half-maximal effect. The essentials: as §4
Assay [14] can be described thus: A CellTox Green Cytotoxicity Assay to monitor cytotoxicity in HEK293 cells - 8 hour (AID 1224884). Note: nearly all actives have a fitted effect of over 35% in size. Note: potency is the fitted concentration of half-maximal effect. In short, it runs like this:
as §1

The nature of assay [15]: qHTS RealTime-Glo MT Cell Viability Assay in HepG2 cells - 16 hour (AID 1224885). Note: nearly all actives have a fitted effect of over 50% in size. In short, it runs like this: as §5
Assay [16] is described as follows: qHTS RealTime-Glo MT Cell Viability Assay in HEK293 cells - 24 hour (AID 1224886). Note: nearly all actives have a fitted effect of over 50% in size. Note: potency is the fitted concentration of half-maximal effect. In short, it runs like this:
as §2

Assay [17] can be described thus: qHTS RealTime-Glo MT Cell Viability Assay in HEK293 cells - 8 hour (AID 1224887). Note: nearly all actives have a fitted effect of over 50% in size. Note: potency is the fitted concentration of half-maximal effect. The essentials: as §3
Assay [18] is described as follows: A CellTox Green Cytotoxicity Assay to monitor cytotoxicity in HEK293 cells - 16 hour (AID 1224888). Note: nearly all actives have a fitted effect of over 35% in size. In short, it runs like this:
as §1

Assay [19] can be described thus: qHTS RealTime-Glo MT Cell Viability Assay in HepG2 cells - 0 hour (AID 1224889). Note: nearly all actives have a fitted effect of over 50% in size. The essentials: as §5
Assay [20] in a line: A CellTox Green Cytotoxicity Assay to monitor cytotoxicity in HepG2 cells - 8 hour (AID 1224890). Note: nearly all actives have a fitted effect of over 45% in size. Note: potency is the fitted concentration of half-maximal effect. The essentials: as §4

Molecules are shown by their SMILES. Values joined by “and” are separate entries in the source; they are usually repeats but may differ in a detail not shown here. Equal values may be shown once. Inconclusive results are not listed. More than one record can exist for a structure, and the calls need not agree. Active and inactive are the calls of the source. Calls come from the whole dose curve; as a rule, active = well fitted curve in the direction sought with a large enough effect in the repeat runs; inconclusive = weak or mixed curves; inactive = no such curve, though single readings can be large; an effect the other way counts as inactive or inconclusive.
% is set by controls: 0 for no effect and ±100 for the full control effect.

Regarding `Nc1cccc(C(F)(F)F)c1`, the Potency result in assay [1], in [2], in assay [3], in assay [5], in [6] and in assay [7] was “inactive” each time. The Potency result in assay [8], in [9], in assay [10], in assay [11], in [12] and in assay [13] was “inactive” in each case. Also, the Potency entry in assay [15], in assay [16], in [17], in [18], in [19] and in assay [20] was “inactive” throughout. Also, the max response in assay [4] was 3.13% (inactive) and 0.276% (inactive). Also, the Potency in assay [14] was 40.1 µM (active) and inactive.
For `OC[C@H]1O[C@@H](Oc2ccc(O)cc2)[C@H](O)[C@@H](O)[C@@H]1O`, the Potency result in assay [1], in [2], in assay [3], in assay [5], in assay [6] and in assay [7] was “inactive” each time. Also, the Potency entry in [8], in assay [9], in assay [10], in [11], in assay [12] and in assay [13] was “inactive” throughout. The Potency result in [14], in assay [15], in assay [16], in assay [17], in [18] and in [19] was “inactive” each time. In assay [20], the Potency entry is “inactive”. For the same compound, in assay [4], the max response is 3.45% (inactive) and 3.98% (inactive).
In the case of `OCC(CO)(CO)CO`, the Potency entry in [1], in assay [2], in assay [3], in [5], in assay [6] and in [7] was “inactive” in each case. In addition, the Potency result in [8], in assay [9], in assay [10], in [11], in [12] and in [13] was “inactive” each time. For the same compound, the Potency result in [14], in assay [15], in assay [16], in assay [17], in assay [18] and in assay [19] was “inactive” in each case. Also, in [20], the Potency entry was “inactive”. Further, the max response in [4] is 2.43% (inactive) and 2.9% (inactive).
With `CC(O)CNCC(C)O` (stereo not drawn), the Potency entry in assay [1], in assay [2], in [3], in [5], in [6] and in assay [7] was “inactive” throughout. Also, the Potency result in assay [8], in [9], in assay [10], in [11], in assay [12] and in assay [13] was “inactive” throughout. The Potency result in assay [14], in assay [15], in assay [16], in assay [17], in assay [19] and in assay [20] was “inactive” throughout. Besides, in assay [4], the max response was 3.16% (inactive).
Consider `CCCN(CCC)C(=O)SCC`, for which the Potency result in assay [1], in assay [2], in assay [3], in assay [5], in [6] and in assay [7] was “inactive” throughout. Also, the Potency entry in [8], in [9], in assay [10], in assay [11], in [12] and in [13] was “inactive” throughout. For the same compound, the Potency entry in assay [14], in [15], in assay [16], in [17], in assay [19] and in [20] was “inactive” each time. Also, in assay [4], the max response is 1.3% (inactive) and 0.597% (inactive).
Take `CC(COCC(C)OC(=O)c1ccccc1)OC(=O)c1ccccc1` (stereo not drawn): the Potency entry in assay [1], in assay [3], in assay [5], in [6], in [7] and in [8] was “inactive” each time. Besides, the Potency result in assay [9], in [10], in [11], in assay [12], in assay [13] and in assay [14] was “inactive” in each case. Besides, the Potency entry in [15], in assay [18], in assay [19] and in assay [20] was “inactive” in each case.
Turning to `Cc1ccccc1Cl`, the Potency result in assay [1], in assay [2], in assay [3], in assay [5], in assay [6] and in assay [7] was “inactive” in each case. Further, the Potency result in assay [8], in assay [9], in assay [10], in assay [11], in [12] and in assay [13] was “inactive” each time. Also, the Potency entry in assay [14], in assay [15], in assay [16], in assay [17], in [19] and in assay [20] was “inactive” each time. Also, the max response in [4] is 1.86% (inactive).
Consider `O=C(NCC1CCCCN1)c1cc(OCC(F)(F)F)ccc1OCC(F)(F)F` (stereo not drawn), for which the Potency entry in assay [1], in [2], in [3], in assay [5], in assay [6] and in [7] was “inactive” throughout. Moreover, the Potency result in assay [8], in [9], in [10], in [11], in assay [12] and in assay [13] was “inactive” throughout. Besides, the Potency entry in [14], in [15], in [16], in assay [17], in assay [18] and in assay [19] was “inactive” throughout. Moreover, in assay [20], the Potency result is “inactive”.
Regarding `N[C@@H](Cc1cc(I)c(Oc2ccc(O)c(I)c2)c(I)c1)C(=O)O`, the Potency entry in assay [1], in assay [2], in assay [3], in [5], in assay [6] and in assay [7] was “inactive” each time. The Potency entry in assay [8], in assay [9], in assay [11], in assay [12], in assay [13] and in assay [14] was “inactive” each time. Also, the Potency result in assay [15], in [16], in assay [17], in assay [19] and in assay [20] was “inactive” each time. Also, in assay [4], the max response is -20.1% (inactive) and -17.6% (inactive).
As to `CC(CN1c2ccccc2Sc2ccccc21)N(C)C` (stereo not drawn), the Potency in assay [1] was 54.9 µM (active) and inactive; in [2], 39.3 µM (active) and 30.9 µM (active); in [4], 39.3 µM (active) and 43.6 µM (active) and 6.01 µM (active); in assay [6] it was “inactive and 43.6 µM (active)”; in assay [7], “inactive and 49 µM (active)”; in [8] it was 49 µM (active) and 23.9 µM (active). The Potency in assay [9] was 55.5 µM (active) and 49 µM (active) and 23.9 µM (active); in assay [11] it was 54.9 µM (active) and inactive; in [13], 55.5 µM (active) and 49 µM (active) and 23.9 µM (active); in [16], 39.3 µM (active) and 43.6 µM (active); in assay [17], 24.8 µM (active); in [20], “inactive and 54.9 µM (active)”. Moreover, the Potency result in assay [3], in assay [10], in assay [12], in [14], in assay [15] and in [18] was “inactive” each time. Also, the Potency entry in assay [19] is “inactive”.
With `CC(=O)C(C)C`, the Potency entry in assay [1], in assay [2], in assay [3], in assay [5], in [6] and in assay [7] was “inactive” each time. The Potency result in assay [8], in [9], in assay [10], in [11], in assay [12] and in [13] was “inactive” throughout. For the same compound, the Potency result in assay [14], in assay [15], in [16], in assay [17], in assay [19] and in [20] was “inactive” in each case. Further, in assay [4], the max response is 9.65% (inactive).

The values above are taken from PubChem BioAssay (Tox21).
